Compound activity: PubChem, Broad Institute
Most compounds without a hit are left out; they make up all but 2.3% or so of the library.
ROS inducer: ROS inducers in U2OS cancer cells, primary screen, cell-based, H2DCF-DA fluorescence; U2OS ROS induction; hit rate 2% among 46,000; ROS induction (% of piperlongumine), % at 10 µM; in the data active = ROS induction above about 79%, passing the limit was not always enough
YB-1 expression: inhibitors of YB-1 gene expression, primary screen, cell-based, fluorescence; hit rate 0.37% among 30,000; delta delta Cp (YB-1 minus CDIP) (concentration not given with the values); U2OS, qRT-PCR YB-1 vs CDIP delta delta Cp, 16 h; stronger effect = higher value; zero = DMSO, each unit about twofold; AID 434959, 2010;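 active = delta delta Cp rounded down to an integer at or above 3, about 3 SD of DMSO wells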;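 also: higher means less YB-1 transcript or more CDIP transcript relative to DMSO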
Large screens that a line does not name were inactive.

O=c1c2ccccc2nc(-c2ccccc2)n1Nc1ccc(F)cc1F	none (no result: YB-1 expression)
c1ccc(CN2CCN(c3ncnc4sc5c(c34)CCCCC5)CC2)cc1	none (no result: YB-1 expression)
Cn1c2ccccc2c2nnc(SCC(=O)c3ccc(Cl)cc3)nc21	ROS inducer 117 (no result: YB-1 expression)
Cc1cccc(Oc2coc3cc(OC(=O)c4ccc(F)cc4)ccc3c2=O)c1	none (no result: YB-1 expression)
O=C(c1ccc(Cl)c(Cl)c1)N1CCc2ccccc21	none (no result: YB-1 expression)
C[C@H]1CN([C@@H](C)CO)C(=O)c2cc(NC(=O)Cc3cn(C)c4ccccc34)ccc2O[C@@H]1CN(C)Cc1ccc(Oc2ccccc2)cc1	ROS inducer 134
COC(=O)C(CC#Cc1ccc2c(c1)[C@]1(C(=O)N2)[C@H](c2ccc(OCCO)cc2)N2[C@H](c3ccccc3)[C@H](c3ccccc3)OC(=O)[C@H]2[C@@H]1C(=O)N1CCCCCCC1)C(=O)OC	ROS inducer 127.8
O=C1O[C@H](c2ccccc2)[C@H](c2ccccc2)N2[C@H]1[C@@H](C(=O)O)[C@]1(C(=O)Nc3ccc(C#CC4(O)CCCCCC4)cc31)[C@H]2c1ccc(OCCO)cc1	none
COC(=O)C1(Cc2ccc(O)cc2)OC(=O)C(OC)=C1c1ccc(O)cc1 (configuration not stated)	YB-1 expression 4.35
O=c1cc(N2CCOCC2)oc2c(-c3ccccc3)cccc12	ROS inducer 84.6
O=C(Cc1ccccc1)Nc1ccccc1C(F)(F)F	none (no result: YB-1 expression)
O=C(CN1C(=O)CC(c2ccccc2)S(=O)(=O)c2ccccc21)Nc1ccccc1C(F)(F)F (configuration not stated)	none (no result: YB-1 expression)
C[C@H]1CN([C@@H](C)CO)C(=O)c2cc(NC(=O)Nc3cccc4ccccc34)ccc2O[C@@H]1CN(C)C(=O)Nc1ccccc1	none
COC(=O)C(CC#Cc1ccc2c(c1)[C@]1(C(=O)N2)[C@H](C(=O)N2CCc3cc(OC)c(OC)cc3C2)[C@H]2C(=O)O[C@H](c3ccccc3)[C@H](c3ccccc3)N2[C@@H]1c1ccc(O)cc1)C(=O)OC	none
O=S(=O)(NC1CCCCC1Sc1nc2ccccc2o1)c1ccc(Cl)cc1 (configuration not stated)	none (no result: YB-1 expression)
C[C@H]1CN([C@@H](C)CO)C(=O)c2cc(NC(=O)Cc3cn(C)c4ccccc34)ccc2O[C@H]1CN(C)Cc1ccc(Oc2ccccc2)cc1	none
CCc1ccccc1NC(=O)C(C)n1nc([N+](=O)[O-])c(Br)c1C (configuration not stated)	ROS inducer 111.4 (no result: YB-1 expression)
CCN(CC)C(=O)Cn1cc(SCC(=O)N2CCCCC2)c2ccccc21	none (no result: YB-1 expression)
COc1ccc(S(=O)(=O)N(C)C[C@H]2OCCCC[C@@H](C)Oc3ccc(NC(=O)NC4CCCCC4)cc3C(=O)N([C@H](C)CO)C[C@@H]2C)cc1	none
CCCCN(C1=NC2CS(=O)(=O)CC2S1)c1ccc(Cl)cc1 (configuration not stated)	none (no result: YB-1 expression)
COC(=O)C1=C2C(=O)c3c(O)cc(CO)cc3OC2C(O)C=C1 (configuration not stated)	ROS inducer 146.1
COc1ccc(N2CCN(c3c(S(=O)(=O)c4ccccc4)cnc4ccc(Cl)cc34)CC2)cc1	none (no result: YB-1 expression)
CC(C)NC(=O)N(C)C[C@H]1Oc2c(NC(=O)Nc3ccc(F)cc3)cccc2C(=O)N([C@@H](C)CO)C[C@H]1C	YB-1 expression 4.28
Cc1ccc2c(c1)N(C(=O)NCc1ccccc1)CC(C)O2 (configuration not stated)	none (no result: YB-1 expression)
O=C1C2CC=CCC2C(=O)N1Cc1ccccc1 (configuration not stated)	none (no result: YB-1 expression)
O=C(C(Cc1ccccc1Cl)C(=O)N1CCc2ccccc21)N1CCc2ccccc21	ROS inducer 141
O=C(Nc1cccc(C(F)(F)F)c1)NC1CC(=O)N(Cc2ccccc2)C1 (configuration not stated)	none (no result: YB-1 expression)
O=C(NCCC(c1ccccc1)c1ccccc1)c1cc2ccccc2c(=O)o1	ROS inducer 154
COC(=O)c1nn(-c2ccccc2)c(=O)c2c(N)sc(C)c12	none (no result: YB-1 expression)
